Where two headings read alike, the source gives them in different places.
What was measured:
[1] = system: AAK1; set-up: species or system human, MV4-11 + K-562 + COLO205 + SK-N-BE2 + OVCAR-8; conditions: read-out: apparent Kd, n = 1
[2] = system: BMP2K; set-up: species or system human, MV4-11 + K-562 + COLO205 + SK-N-BE2 + OVCAR-8; conditions: read-out: apparent Kd, n = 1
[3] = system: CLK1; set-up: species or system human, MV4-11 + K-562 + COLO205 + SK-N-BE2 + OVCAR-8; conditions: read-out: apparent Kd, n = 1
[4] = system: CLK4; set-up: species or system human, MV4-11 + K-562 + COLO205 + SK-N-BE2 + OVCAR-8; conditions: read-out: apparent Kd; compound concentrations: 100 nM and 1000 nM (sheet 'Samples'), CATDS: 1.10234043350519E-2; n = 1
[5] = system: CSNK2A1;CSNK2A3; set-up: species or system human, MV4-11 + K-562 + COLO205 + SK-N-BE2 + OVCAR-8; conditions: read-out: apparent Kd, n = 1
[6] = system: CSNK2A2; set-up: species or system human, MV4-11 + K-562 + COLO205 + SK-N-BE2 + OVCAR-8; conditions: read-out: apparent Kd, n = 1
[7] = system: FLT4; set-up: species or system human, MV4-11 + K-562 + COLO205 + SK-N-BE2 + OVCAR-8; conditions: read-out: apparent Kd, n = 1
[8] = system: GAK; set-up: species or system human, MV4-11 + K-562 + COLO205 + SK-N-BE2 + OVCAR-8; conditions: read-out: apparent Kd, n = 1
[9] = system: GSK3A; set-up: species or system human, MV4-11 + K-562 + COLO205 + SK-N-BE2 + OVCAR-8; conditions: read-out: apparent Kd, n = 1
[10] = system: GSK3B; set-up: species or system human, MV4-11 + K-562 + COLO205 + SK-N-BE2 + OVCAR-8; conditions: read-out: apparent Kd, n = 1
[11] = system: MELK; set-up: species or system human, MV4-11 + K-562 + COLO205 + SK-N-BE2 + OVCAR-8; conditions: read-out: apparent Kd; compound concentrations: 100 nM and 1000 nM (sheet 'Samples'), CATDS: 8.0269577096188198E-3; n = 1
[12] = system: NUAK1; set-up: species or system human, MV4-11 + K-562 + COLO205 + SK-N-BE2 + OVCAR-8; conditions: read-out: apparent Kd, n = 1
[13] = system: PAK4; set-up: species or system human, MV4-11 + K-562 + COLO205 + SK-N-BE2 + OVCAR-8; conditions: read-out: apparent Kd, n = 1
[14] = system: PKN1; set-up: species or system human, MV4-11 + K-562 + COLO205 + SK-N-BE2 + OVCAR-8; conditions: read-out: apparent Kd, n = 1
[15] = system: PKN3; set-up: species or system human, MV4-11 + K-562 + COLO205 + SK-N-BE2 + OVCAR-8; conditions: read-out: apparent Kd, n = 1;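 as to IC50: NanoBRET target engagement in HEK293T cells transiently expressing full-length PKN3 with C-terminal NanoLuc, displacement of fluorescent tracer K5 (500 nM), BRET read after 2 h equilibration at 37 °C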
[16] = system: PRKAG1; set-up: species or system human, MV4-11 + K-562 + COLO205 + SK-N-BE2 + OVCAR-8; conditions: read-out: apparent Kd, n = 1
[17] = molecular target: Q6ZSR9 (human, UniProt Q6ZSR9); set-up: species or system MV4-11 + K-562 + COLO205 + SK-N-BE2 + OVCAR-8; conditions: read-out: apparent Kd, n = 1
[18] = system: RET; set-up: species or system human, MV4-11 + K-562 + COLO205 + SK-N-BE2 + OVCAR-8; conditions: read-out: apparent Kd, n = 1
[19] = system: SIK2; set-up: species or system human, MV4-11 + K-562 + COLO205 + SK-N-BE2 + OVCAR-8; conditions: read-out: apparent Kd, n = 1
[20] = system: PKN3; conditions: hek293t cells;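 as to IC50: NanoBRET target engagement in HEK293T cells transiently expressing full-length PKN3 with C-terminal NanoLuc, displacement of fluorescent tracer K5 (500 nM), BRET read after 2 h equilibration at 37 °C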
[21] = compound concentrations:100 nM and 1000 nM (sheet 'Samples')

Chain of Q6ZSR9 (Q6ZSR9 whole entry, looked up): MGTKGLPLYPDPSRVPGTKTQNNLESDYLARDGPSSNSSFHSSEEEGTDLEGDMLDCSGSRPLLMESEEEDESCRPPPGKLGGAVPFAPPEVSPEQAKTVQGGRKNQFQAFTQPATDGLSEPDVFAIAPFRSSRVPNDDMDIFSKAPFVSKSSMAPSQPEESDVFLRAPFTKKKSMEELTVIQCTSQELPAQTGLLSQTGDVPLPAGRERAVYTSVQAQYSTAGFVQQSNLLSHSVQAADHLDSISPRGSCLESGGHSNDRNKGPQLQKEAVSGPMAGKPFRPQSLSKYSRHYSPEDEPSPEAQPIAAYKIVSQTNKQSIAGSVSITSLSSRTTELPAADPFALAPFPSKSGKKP

O=C1N=C(NCCc2ccc(Cl)cc2)S/C1=C\c1ccc2ncccc2c1 [RO4498479-000] showed a potency estimated from few doses ([1]; compound concentrations: 100 nM and 1000 nM (sheet 'Samples'), CATDS: 1.47357709485617E-2) of 257 nM, a potency estimated from few doses ([2]; compound concentrations: 100 nM and 1000 nM (sheet 'Samples'), CATDS: 1.0596911535971001E-2) of 487 nM and a potency estimated from few doses ([3]; compound concentrations: 100 nM and 1000 nM (sheet 'Samples'), CATDS: 2.3801432407155699E-2) of 123 nM. For the same compound, the potency estimated from few doses [4] was 447 nM, the potency estimated from few doses ([5]; compound concentrations: 100 nM and 1000 nM (sheet 'Samples'), CATDS: 1.63252209283915E-2) was 216 nM and the potency estimated from few doses ([6]; compound concentrations: 100 nM and 1000 nM (sheet 'Samples'), CATDS: 1.5998355653452E-2) was 224 nM. The potency estimated from few doses ([7]; compound concentrations: 100 nM and 1000 nM (sheet 'Samples'), CATDS: 1.0631245795833501E-2) was 483 nM, the potency estimated from few doses ([8]; compound concentrations: 100 nM and 1000 nM (sheet 'Samples'), CATDS: 1.9710228455472299E-2) was 161 nM and the potency estimated from few doses ([9]; compound concentrations: 100 nM and 1000 nM (sheet 'Samples'), CATDS: 2.3758867869594399E-2) was 123 nM. It also gave a potency estimated from few doses ([10]; compound concentrations: 100 nM and 1000 nM (sheet 'Samples'), CATDS: 1.7085262625281698E-2) of 201 nM, a potency estimated from few doses [11] of 1000 nM and a potency estimated from few doses ([12]; compound concentrations: 100 nM and 1000 nM (sheet 'Samples'), CATDS: 8.4437303302316406E-3) of 860 nM. For the same compound, the potency estimated from few doses ([13]; compound concentrations: 100 nM and 1000 nM (sheet 'Samples'), CATDS: 1.2005445098745401E-2) was 375 nM, the potency estimated from few doses ([14]; compound concentrations: 100 nM and 1000 nM (sheet 'Samples'), CATDS: 9.0371010763674806E-3) was 713 nM and the potency estimated from few doses ([15]; compound concentrations: 100 nM and 1000 nM (sheet 'Samples'), CATDS: 1.12150497096419E-2) was 431 nM. For the same compound, the potency estimated from few doses ([16]; compound concentrations: 100 nM and 1000 nM (sheet 'Samples'), CATDS: 1.32160889121976E-2) was 312 nM, the potency estimated from few doses ([17]; compound concentrations: 100 nM and 1000 nM (sheet 'Samples'), CATDS: 1.3986845405836199E-2) was 282 nM and the potency estimated from few doses ([18]; compound concentrations: 100 nM and 1000 nM (sheet 'Samples'), CATDS: 1.4080551975431E-2) was 278 nM. It also gave a potency estimated from few doses ([19]; compound concentrations: 100 nM and 1000 nM (sheet 'Samples'), CATDS: 1.14849273453617E-2) of 410 nM.
COc1cc(Nc2ncc3c(C)nc(-c4cc5ccccc5[nH]4)n3n2)cc(OC)c1OC [GW869516X] was tested, and the potency estimated from few doses ([5]; compound concentrations: 100 nM and 1000 nM (sheet 'Samples'), CATDS: 0.461357463552929) was 78.3 nM and the potency estimated from few doses ([6]; compound concentrations: 100 nM and 1000 nM (sheet 'Samples'), CATDS: 0.54570756078054605) was 55.8 nM.
CONC1=NC(=O)/C(=C/c2ccc3ncccc3c2)S1 [RO4613269-000] gave a potency estimated from few doses ([5]; compound concentrations: 100 nM and 1000 nM (sheet 'Samples'), CATDS: 0.42776292921510001) of 58.1 nM and a potency estimated from few doses ([6]; compound concentrations: 100 nM and 1000 nM (sheet 'Samples'), CATDS: 0.433008345682735) of 56.8 nM.
Compound Cc1ccc2c(-c3ccncc3)c(-c3ccc(F)cc3)nn2c1.Cl [GW461484A] has a potency estimated from few doses [1, 21] of 767 nM, a potency estimated from few doses [2, 21] of 1900 nM and a potency estimated from few doses [3, 21] of 548 nM. The potency estimated from few doses [5, 21] was 1550 nM, the potency estimated from few doses [6, 21] was 2220 nM and the potency estimated from few doses [7, 21] was 1320 nM. The potency estimated from few doses [8, 21] was 319 nM, the potency estimated from few doses [9, 21] was 434 nM and the potency estimated from few doses [10, 21] was 493 nM. It also gave a potency estimated from few doses [12, 21] of 1590 nM, a potency estimated from few doses [13, 21] of 888 nM and a potency estimated from few doses [14, 21] of 2010 nM. The potency estimated from few doses [15, 21] was 1390 nM, the potency estimated from few doses [16, 21] was 560 nM and the potency estimated from few doses [17, 21] was 942 nM. The potency estimated from few doses [18, 21] was 683 nM and the potency estimated from few doses [19, 21] was 696 nM.
With O=C1NC(=O)/C(=C/c2ccc3ncccc3c2)S1 [RO4603632-000] the potency estimated from few doses ([5]; compound concentrations: 100 nM and 1000 nM (sheet 'Samples'), CATDS: 0.36519548051145401) was 279 nM and the potency estimated from few doses ([6]; compound concentrations: 100 nM and 1000 nM (sheet 'Samples'), CATDS: 0.36768987461520503) was 276 nM.
For Cl.NCc1ccc(-c2nc(-c3ccc(Cl)c(O)c3)c(-c3ccncc3)[nH]2)cc1 [SB-476429-A], the potency estimated from few doses [15, 21] was 36 nM, the IC50 ([20]; read-out: Average, SD, n = 4) was 243 nM and the IC50 ([20]; read-out: Rep 1) was 589 nM. For the same compound, the IC50 ([20]; read-out: Rep 2) was 211 nM, the IC50 ([20]; read-out: Rep 3) was 86.7 nM and the IC50 ([20]; read-out: Rep 4) was 85.4 nM.

Source: article PMC11062922 (Nature Chemical Biology, 2023)
